# Laboratory results: PubChem BioAssay
# A number with no mark means an inactive call. This is one part of the list. Calls of active or inactive are those of the source.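 How the source made its calls, unless noted: active means inhibition above the hit cutoff computed for the primary STAT3 screen (cut at about 44% in these data); inactive means the rest.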
# Experiments:
# [1] = STAT3 reporter inhibitors, retest of hits, confirmation, U3A cells, luciferase, luminescence (AID 1265); conditions: IL-6 STAT3 luciferase reporter, at 5.7 µM, active compounds read high, cell line lacks STAT1;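 further: 0% = IL-6 plus DMSO and 100% = IL-6 plus nifuroxazide control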
# [2] = NF-kB reporter inhibitors in human cells, confirmation, counter-screen for STAT3 inhibitor project, cell-based, HEK293T, luciferase, TNF-alpha stimulus (AID 1308;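 active means inhibition above the mean of solvent-only control wells plus 3 SD, cutoff set per campaign, cut at about 13% in these data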;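 further: 0% = TNF-alpha with DMSO and 100% = TNF-alpha with MG high control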); conditions: TNF-alpha induced, at 5.7 µM, active compounds read high
# [3] = STAT1 reporter inhibitors, IFN-gamma induced, confirmation, counter-screen for STAT3 inhibitor project, cell-based, NIH 3T3, luciferase luminescence (AID 1317;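 active means inhibition above the mean plus 3 SD of solvent-only control wells, limit set per screening run, cut at about 16% in these data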;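 further: 0% = DMSO with IFN-gamma and 100% = nifuroxazide control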); conditions: NIH 3T3 STAT1-luciferase reporter, at 5.7 µM, active compounds read high
# [4] = STAT1 signaling activators, confirmation, cell-based, HTS, luciferase reporter (AID 1262;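 active means activation above a set limit carried over from the earlier primary STAT1 screen, cut at about 140% in these data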;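 further: simple ratio to median IFN-gamma plus DMSO wells so 0% means no light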); conditions: NIH 3T3 STAT1-luciferase reporter, IFN-gamma potentiation, luminescence; at 5.7 µM; active compounds read high; 100% = IFN-gamma EC80 alone, no compound
# [5] = NF-kB reporter activators, TNF-alpha stimulated, counter-screen for STAT1 activator project, cell-based, HEK293T, luciferase luminescence (AID 1306;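 active means activation above the mean of solvent-only control wells plus 3 SD, set per campaign, cut at about 130% in these data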;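 further: TNF-alpha given at a submaximal dose yielding about 80% of full reporter signal; values are well signal over median control so 100% means no change and 0% no light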); conditions: at 5.7 µM, active compounds read high, 100% = TNF-alpha with vehicle only
# [6] = biological target: Signal transducer and activator of transcription 3 (Homo sapiens) (UniProt P40763); test: STAT3 reporter activation by STAT1 hits, confirmation, counter-screen for STAT1 activator project, U3A cells, luciferase, luminescence (AID 1316;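 active means activation above the solvent-only control well mean plus 3 SD, set per plate batch, cut at about 110% in these data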;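 further: 0% = no luminescence and 100% = median IL-6 plus DMSO wells; higher means more STAT3 reporter activation so hits are non-selective activators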); conditions: IL-6, luminescence, at 5.7 µM, active compounds read high, 100 = IL-6 alone, no compound effect, cells lack STAT1
# [7] = test system: DAF-12 nuclear receptor (Heterodera glycines), GAL4-LBD fusion; test: H. glycines DAF-12 receptor agonists, confirmation, cell-based, luminescence, HEK293, GAL4-LBD fusion (AID 743050;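 active means mean activation over triplicate wells above the hit cutoff derived from the earlier primary screen, cut at about 11% in these data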;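 further: 0% = DMSO low control and 100% = 2 mM sodium butyrate high control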); conditions: HEK293 GAL4-hgDAF12 luciferase reporter, agonist mode; at 6.8 µM; active compounds read high; percent of butyrate response
# [8] = biological target: Oxysterols receptor LXR-beta (Homo sapiens) (UniProt P55055); test: LXR agonists, Gal4 luciferase reporter, confirmation, counter-screen for hgDAF-12 agonist project, cell-based, luminescence, HEK293, H. glycines campaign (AID 743051;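 active means mean activation of the triplicate above a set limit carried over from the primary screen, none filed active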); conditions: 24 h, at 6.8 µM, active compounds read high
# [9] = biological target: Oxysterols receptor LXR-beta (Homo sapiens) (UniProt P55055); test: LXR agonists, Gal4 luciferase reporter, confirmation, counter-screen for hcDAF-12 agonist project, cell-based, luminescence, HEK293, H. contortus campaign (AID 743027;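 active means mean percent activation of the reporter above a cutoff set as the average over tested compounds plus their standard deviation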); conditions: HEK293 Gal4-LXR tk-luc reporter, 24 h, at 6.8 µM, active compounds read high, normalized: DMSO 0%, positive control 100%
# [10] = test system: Nuclear hormone receptor DAF-12 (Haemonchus contortus); test: H. contortus DAF-12 receptor agonists, confirmation, cell-based, luminescence, HEK293, lit1-tk-luc, triplicate (AID 743032;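 active means mean activation across triplicate tests above the threshold derived from the earlier primary screen, cut at about 5.5% in these data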;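 further: 0% = DMSO only wells and 100% = 3 µM Δ7-dafachronic acid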); conditions: HEK293 hcDAF-12 lit1-tk-luc reporter, at 6.8 µM, active compounds read high, % of Δ7-dafachronic acid response
# [11] = biological target: Nuclear receptor coactivator 3 (Homo sapiens) (UniProt Q9Y6Q9); test: SRC3 coactivator transcriptional activity inhibitors, confirmation, cell-based, luminescence, quadruplicate (AID 588792;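 active means mean inhibition over 43.08%, the solvent-only control mean plus 3 SD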;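 further: 0% = DMSO treated cells and 100% = gossypol at 36 µM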); conditions: HEK293 GAL4-SRC3 luciferase reporter, at 3.6 µM, active compounds read high
# [12] = test system: transactivating tegument protein VP16 (Human herpesvirus 1), Gal4-VP16 luciferase reporter; test: VP16 transactivation inhibitors, counter-screen for SRC3 inhibitor project, cell-based, luminescence, high throughput (AID 588794; in the data active means inhibition above about 30%); conditions: mammalian cells, VP16-driven luciferase reporter luminescence; at 3.6 µM; active compounds read high
# [13] = Gal4-VP16 luciferase reporter inhibitors, counter-screen for COUP-TFII antagonist project, cell-based, luminescence, HEK293 (AID 687007; in the data active means inhibition above about 13%); conditions: at 8.5 µM, active compounds read high
# [14] = biological target: COUP transcription factor 2 (Homo sapiens) (UniProt P24468); test: NR2F2 transcriptional activity inhibitors, confirmation, cell-based, luciferase reporter, HEK293, triplicate (AID 687008;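 active means mean inhibition over three repeats above a set limit taken from the earlier primary screen, cut at about 38% in these data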;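 further: 100% = cells given the luciferase reporter alone without the COUP-TF2 vector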); conditions: HEK293 NGFI-A luciferase reporter, luminescence; at 8.5 µM; active compounds read high
# [15] = biological target: Photoreceptor-specific nuclear receptor (Homo sapiens) (UniProt Q9Y5X4); test: NR2E3 agonist confirmation in cells, cell-based, luminescence, CHO-S two-hybrid (AID 624378;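 active means average inhibition above a cutoff equal to the mean inhibition of all tested compounds plus one SD, cut at about 70% in these data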;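 further: 0% = DMSO in NR2E3 cells and 100% = DMSO in cells lacking NR2E3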); conditions: CHO-S mammalian two-hybrid NR2E3-NCOR, luciferase luminescence; at 3.98 µM; active compounds read high
# [16] = GAL4-VP16 reporter modulators, confirmation, counter-screen for NR2E3 agonist project, cell-based, luminescence, CHO-S, high throughput (AID 624379;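 active means mean inhibition above a cutoff equal to the average over all tested compounds plus one standard deviation, cut at about 70% in these data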;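 further: 0% = DMSO with VP16-transfected cells and 100% = DMSO with cells lacking VP16; higher means less reporter light so more repression of VP16 activity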); conditions: CHO-S GAL4-VP16 luciferase reporter, at 3.98 µM, active compounds read high
# [17] = biological target: Peroxisome proliferator-activated receptor gamma (Homo sapiens) (UniProt P37231); test: agonists of PPARgamma SRC-2 coactivator recruitment, confirmation, biochemical, HTS (AID 1297; in the data active means activation above about 22%;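 further: 0% = vehicle alone and 100% = reference agonist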); conditions: biochemical SRC-2 recruitment by PPARgamma; at 8 µM; active compounds read high
# [18] = biological target: Peroxisome proliferator-activated receptor gamma (Homo sapiens) (UniProt P37231); test: PPARgamma agonists recruiting SRC-1 coactivator, confirmation, biochemical (AID 1300; in the data active means activation above about 20%;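 further: 0% = vehicle wells and 100% = reference agonist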); conditions: PPARgamma–SRC-1 coactivator recruitment biochemical assay; at 8 µM; active compounds read high
# [19] = biological target: Peroxisome proliferator-activated receptor gamma (Homo sapiens) + Nuclear receptor coactivator 3 (Homo sapiens) (UniProt P37231+Q9Y6Q9); test: PPARgamma-driven SRC-3 coactivator recruitment agonists, confirmation, biochemical (AID 1301; in the data active means activation above about 24%;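 further: 0% = vehicle wells and 100% = reference agonist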); conditions: biochemical PPARgamma-SRC-3 coactivator recruitment, agonist mode; at 8 µM; active compounds read high
# Chain of Peroxisome proliferator-activated receptor gamma (Homo sapiens) + Nuclear receptor coactivator 3 (Homo sapiens) (P37231 whole entry, looked up): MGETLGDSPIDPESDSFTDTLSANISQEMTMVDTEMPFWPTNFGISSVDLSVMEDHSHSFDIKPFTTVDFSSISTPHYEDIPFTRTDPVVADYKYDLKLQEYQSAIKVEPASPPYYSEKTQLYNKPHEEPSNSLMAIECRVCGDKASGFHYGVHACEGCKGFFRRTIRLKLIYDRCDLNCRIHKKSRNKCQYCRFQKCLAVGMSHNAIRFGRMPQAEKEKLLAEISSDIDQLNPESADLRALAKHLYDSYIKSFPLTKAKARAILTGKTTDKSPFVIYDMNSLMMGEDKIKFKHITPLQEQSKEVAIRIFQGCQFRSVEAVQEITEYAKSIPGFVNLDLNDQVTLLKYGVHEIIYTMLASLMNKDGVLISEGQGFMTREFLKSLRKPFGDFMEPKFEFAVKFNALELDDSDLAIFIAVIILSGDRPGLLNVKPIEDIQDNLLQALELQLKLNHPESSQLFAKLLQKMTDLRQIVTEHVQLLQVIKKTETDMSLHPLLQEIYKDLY
# Chain of Peroxisome proliferator-activated receptor gamma (Homo sapiens) + Nuclear receptor coactivator 3 (Homo sapiens) (Q9Y6Q9 whole entry, looked up): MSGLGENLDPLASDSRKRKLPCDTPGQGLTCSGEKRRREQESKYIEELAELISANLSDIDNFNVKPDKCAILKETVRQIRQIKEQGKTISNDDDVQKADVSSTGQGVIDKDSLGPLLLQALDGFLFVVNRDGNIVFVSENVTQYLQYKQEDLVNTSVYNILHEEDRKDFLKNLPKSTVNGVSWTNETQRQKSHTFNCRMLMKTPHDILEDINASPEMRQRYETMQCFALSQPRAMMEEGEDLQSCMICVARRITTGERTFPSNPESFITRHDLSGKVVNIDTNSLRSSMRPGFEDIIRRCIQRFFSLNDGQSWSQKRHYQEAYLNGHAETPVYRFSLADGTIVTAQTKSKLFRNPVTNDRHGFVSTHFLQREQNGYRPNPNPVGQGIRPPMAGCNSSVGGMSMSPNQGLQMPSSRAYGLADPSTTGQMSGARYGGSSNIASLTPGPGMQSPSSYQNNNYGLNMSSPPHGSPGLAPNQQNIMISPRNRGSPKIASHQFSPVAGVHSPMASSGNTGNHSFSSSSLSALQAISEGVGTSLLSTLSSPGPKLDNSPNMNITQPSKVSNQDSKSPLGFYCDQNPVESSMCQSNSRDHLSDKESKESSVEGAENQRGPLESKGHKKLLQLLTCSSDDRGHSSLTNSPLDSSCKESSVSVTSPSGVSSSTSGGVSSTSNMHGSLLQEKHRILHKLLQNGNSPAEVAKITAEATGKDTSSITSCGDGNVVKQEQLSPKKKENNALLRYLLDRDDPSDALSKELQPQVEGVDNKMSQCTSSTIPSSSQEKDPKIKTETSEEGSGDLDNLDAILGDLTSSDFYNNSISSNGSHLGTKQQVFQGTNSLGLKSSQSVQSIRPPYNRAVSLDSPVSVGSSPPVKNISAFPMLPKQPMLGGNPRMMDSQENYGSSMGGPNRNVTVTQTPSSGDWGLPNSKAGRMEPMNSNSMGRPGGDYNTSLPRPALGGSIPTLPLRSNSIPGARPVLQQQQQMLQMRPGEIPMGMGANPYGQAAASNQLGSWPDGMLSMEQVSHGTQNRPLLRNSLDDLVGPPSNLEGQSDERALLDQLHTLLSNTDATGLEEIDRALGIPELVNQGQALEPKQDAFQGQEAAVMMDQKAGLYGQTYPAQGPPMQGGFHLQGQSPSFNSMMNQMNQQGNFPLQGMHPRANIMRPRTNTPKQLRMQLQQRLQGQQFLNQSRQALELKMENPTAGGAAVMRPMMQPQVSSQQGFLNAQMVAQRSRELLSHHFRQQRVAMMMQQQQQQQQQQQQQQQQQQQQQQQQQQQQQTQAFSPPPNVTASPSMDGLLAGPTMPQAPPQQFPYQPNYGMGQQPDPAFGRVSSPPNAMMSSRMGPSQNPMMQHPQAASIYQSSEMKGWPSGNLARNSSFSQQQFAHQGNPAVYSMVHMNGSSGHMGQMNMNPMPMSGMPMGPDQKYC
# Chain of Oxysterols receptor LXR-beta (Homo sapiens) (P55055 whole entry, looked up, the tested form may be a part): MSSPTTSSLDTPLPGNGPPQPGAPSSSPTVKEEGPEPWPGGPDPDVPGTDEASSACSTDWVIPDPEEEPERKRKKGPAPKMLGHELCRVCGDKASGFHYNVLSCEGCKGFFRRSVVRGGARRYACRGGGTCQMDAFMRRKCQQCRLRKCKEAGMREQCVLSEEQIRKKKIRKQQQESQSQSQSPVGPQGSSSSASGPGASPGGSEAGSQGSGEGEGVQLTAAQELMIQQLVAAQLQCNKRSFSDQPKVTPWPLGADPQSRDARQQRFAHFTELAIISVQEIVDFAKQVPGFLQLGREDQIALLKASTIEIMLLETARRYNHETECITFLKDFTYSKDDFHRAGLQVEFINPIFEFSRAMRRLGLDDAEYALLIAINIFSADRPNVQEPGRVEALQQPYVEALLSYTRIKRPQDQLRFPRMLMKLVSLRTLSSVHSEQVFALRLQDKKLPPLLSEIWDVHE
# Chain of COUP transcription factor 2 (Homo sapiens) (P24468 whole entry, looked up): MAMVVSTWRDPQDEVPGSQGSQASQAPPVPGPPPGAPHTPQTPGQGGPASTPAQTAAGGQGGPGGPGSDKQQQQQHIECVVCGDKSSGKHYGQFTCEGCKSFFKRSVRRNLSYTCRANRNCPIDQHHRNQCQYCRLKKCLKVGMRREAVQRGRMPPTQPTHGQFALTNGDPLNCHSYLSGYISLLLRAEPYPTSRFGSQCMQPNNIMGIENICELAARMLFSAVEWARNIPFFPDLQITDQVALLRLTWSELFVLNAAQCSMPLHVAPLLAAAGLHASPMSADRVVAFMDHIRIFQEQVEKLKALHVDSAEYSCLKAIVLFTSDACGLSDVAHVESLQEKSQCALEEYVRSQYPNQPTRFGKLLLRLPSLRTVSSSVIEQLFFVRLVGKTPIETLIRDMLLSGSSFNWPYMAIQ
# Chain of Peroxisome proliferator-activated receptor gamma (Homo sapiens) (P37231 whole entry, looked up): as the sequence (P37231 whole entry, looked up) above
# Chain of Photoreceptor-specific nuclear receptor (Homo sapiens) (Q9Y5X4 whole entry, looked up, the tested form may be a part): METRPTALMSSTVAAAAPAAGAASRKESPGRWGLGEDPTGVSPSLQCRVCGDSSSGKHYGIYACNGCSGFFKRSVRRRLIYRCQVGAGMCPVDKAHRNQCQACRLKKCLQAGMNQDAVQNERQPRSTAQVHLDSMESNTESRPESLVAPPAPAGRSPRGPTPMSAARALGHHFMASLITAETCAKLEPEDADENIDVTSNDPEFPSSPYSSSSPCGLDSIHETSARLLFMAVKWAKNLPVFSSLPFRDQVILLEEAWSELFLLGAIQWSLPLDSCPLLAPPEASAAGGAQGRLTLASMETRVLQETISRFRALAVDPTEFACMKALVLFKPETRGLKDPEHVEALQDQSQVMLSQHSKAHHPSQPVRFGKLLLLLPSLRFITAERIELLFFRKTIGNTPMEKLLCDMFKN
# Chain of Nuclear receptor coactivator 3 (Homo sapiens) (Q9Y6Q9 whole entry, looked up, the tested form may be a part): as the sequence (Q9Y6Q9 whole entry, looked up) above
smiles,measurement,setting,value
COc1cccc(/C=C/c2ccc3ccccc3n2)c1OC(C)=O,inhibition,[1],25.2%
same,inhibition,[2],32.1% (active)
same,inhibition,[3],-9.23%
CCCCOc1ccc(-c2nnc(-c3ccco3)o2)cc1,inhibition,[1],21.3%
same,inhibition,[2],-24.1%
same,inhibition,[3],-66.4%
Cc1nc(-c2ccc(NC(=O)c3cccs3)cc2)cs1,inhibition,[1],27.5%
same,inhibition,[2],-26.7%
same,inhibition,[3],-111%
OCCn1c(-c2ccccc2)csc1=Nc1ccccc1,inhibition,[1],14%
same,inhibition,[2],-12%
same,inhibition,[3],-20.1%
O=C(Nc1ccc(NC(=O)c2cccs2)cn1)c1ccco1,inhibition,[1],20.3%
same,inhibition,[2],-29.5%
same,inhibition,[3],-92.3%
COc1ccc(C2=Nc3cc(C)ccc3OC2)cc1,inhibition,[1],19.3%
same,inhibition,[2],-18.5%
same,inhibition,[3],-114%
Cc1cc(NC(=O)c2cc(-c3cccs3)on2)nn1Cc1ccc(Cl)cc1,inhibition,[1],46.6% (active)
same,inhibition,[2],8.43%
same,inhibition,[3],0.57%
CC(C)(C)C(=O)c1cnc(Nc2ccccc2)s1,activation (% of control),[4],164% (active)
same,activation (% of control),[5],121%
same,activation (% of control),[6],105%
same,activation,[7],13.6% (active)
same,activation,[8],0.48%
COc1cccc(-c2nc3cc(C)ccc3o2)c1,inhibition,[1],1.5%
same,inhibition,[2],-23.8%
same,inhibition,[3],-109%
same,activation,[9],2.33%
same,activation,[10],16.7% (active)
CC(C)(CNC(=O)c1ccc(Cl)c(S(=O)(=O)N2CCc3ccccc3C2)c1)N1CCOCC1,inhibition,[1],57.1% (active)
same,inhibition,[2],13.4% (active)
same,inhibition,[3],9%
same,inhibition,[11],7.77%
same,inhibition,[12],32.8% (active)
same,inhibition,[13],0.6%
same,inhibition,[14],38.9% (active)
c1coc(CNc2ncnc3ccccc23)c1,inhibition,[1],40.4%
same,inhibition,[2],15.2% (active)
same,inhibition,[3],30.5% (active)
same,inhibition,[15],71.1% (active)
same,inhibition,[16],56.3%
same,inhibition,[13],4.88%
same,inhibition,[14],40.9% (active)
Cc1cc(N2C(=O)C(=O)/C(=C(/O)c3ccc(Cl)cc3)C2c2cccc(Br)c2)no1 (stereo not given),activation,[17],28.1% (active)
same,activation,[18],18.8%
same,activation,[19],14%
Cc1ccc(NC(=O)CN(C)CC(=O)Nc2cccc(F)c2)cc1[N+](=O)[O-],inhibition,[1],35.9%
same,inhibition,[2],13% (active)
same,inhibition,[3],19.3% (active)
same,inhibition,[15],74.5% (active)
same,inhibition,[16],86.7% (active)
same,inhibition,[13],1.63%
same,inhibition,[14],51.8% (active)
COc1ccc(Nc2ncc(F)c(N3CCOCC3)n2)cc1,inhibition,[1],3.37%
same,inhibition,[2],-21.5%
same,inhibition,[3],-107%
same,activation,[7],16.1% (active)
same,activation,[8],1%
